TrxR1 inh: inhibitors of rat thioredoxin reductase 1. recombinant rTrxR1, NADPH fluorescence consumption, selenite substrate. Potency, µM (highest dose often 114 µM), actives largely listed as inhibitors. 1% of 390,000 active. O89049. AID 588453; also: nearly all actives have a fitted effect of over 65% in size
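Rat TrxR1 (90 nM in the dispensed reagent) was pre-reduced with 400 uM NADPH for 5 min at room temperature, then incubated with compound for 15 min. After 400 uM selenite was added, NADPH fluorescence (Ex 340/Em 450 nm) was followed for 8 min.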
KAT2A inh: blocks human GCN5L2 histone acetyltransferase | Q92830 | GCN5L2 HAT assay, ThioGlo1 CoA-SH fluorescence | Potency, µM (highest dose often 58.9 µM), hits mostly inhibitors | 0.21% of 390,000 active | AID 504327
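Preincubate 20nM GCN5L2 with compound 15 min, RT → add 50uM ThioGlo1 + 75uM H3(1-25) + 70uM acetyl-CoA → read fluorescence 0 and 20 min. Primary qHTS; fluorescent artifacts likely.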
Giardia killer: kills Giardia lamblia; Giardia lamblia trophozoite viability; activity change, % at 7.66 µM, hits read low; 0.15% of 340,000 active; AID 540267; in the data active = activity change below about -80%; inconclusive = between about -30% and that limit;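 also: parasites exposed to compound for two days anaerobically before the ATP read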
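Luminescence from cellular ATP indicates surviving trophozoites (100 cells/well) following 48 hrs anaerobic compound treatment at 37 deg C; signal develops 15-30 min at room temperature.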
TrxR1 substrate: is turned over as a substrate by rat TrxR1. O89049. purified TrxR1 substrate turnover, NADPH consumption readout. Potency, µM (highest dose often 114 µM). 0.01% of 390,000 active. AID 588456; also: nearly all actives have a fitted effect of over 50% in size
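Rat TrxR1, dispensed at 90 nM, was prereduced with 400 uM NADPH (final) for 5 min at ~22 deg C, then incubated with compound 15 min before 400 uM selenite. A first-read NADPH fluorescence drop versus no-compound background flagged substrates.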
GALK inhibitor: blocks human galactokinase activity. P51570. Purified GALK, Kinase-Glo residual ATP luminescence. Potency, µM (titrated, usually from 57.5 µM), most hits filed as inhibitors. 0.007% of 270,000 active. AID 1868
Target sequence (P51570 whole entry, looked up): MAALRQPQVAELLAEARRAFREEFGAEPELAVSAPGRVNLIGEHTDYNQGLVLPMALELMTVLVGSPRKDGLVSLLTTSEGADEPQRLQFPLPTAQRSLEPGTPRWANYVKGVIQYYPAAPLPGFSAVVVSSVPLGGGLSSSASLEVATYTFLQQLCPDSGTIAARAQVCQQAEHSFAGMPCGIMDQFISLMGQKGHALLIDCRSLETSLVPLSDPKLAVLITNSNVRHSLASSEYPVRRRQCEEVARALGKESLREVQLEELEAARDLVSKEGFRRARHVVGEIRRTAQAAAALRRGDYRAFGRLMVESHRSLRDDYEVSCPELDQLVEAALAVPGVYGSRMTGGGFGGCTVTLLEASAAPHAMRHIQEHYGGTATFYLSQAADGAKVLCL
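Compounds were pin-transferred into ATP buffer (35 uM final), then GALK plus galactose (5 nM, 100 uM final) was added. After 1 h at room temperature, Kinase-Glo Plus was added and luminescence read after 10 min.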
Pin1 inhibitor: human Pin1 inhibition; Q13526; Pin1 FP peptide displacement, HiFluor488, 10 min; Potency, µM (titrated, usually from 115 µM), most hits filed as inhibitors; 0.009% of 390,000 active; active = well fitted inhibition curve with a large enough effect in the polarisation, with a control signal flat, not every such curve was filed as active; inconclusive = small, poorly fitted or top-dose-only effect, or effect the other way, or a change in a side signal; inactive = no such curve, though single readings can be large or run the other way; the % refers to the polarisation
Target sequence (Q13526 whole entry, looked up): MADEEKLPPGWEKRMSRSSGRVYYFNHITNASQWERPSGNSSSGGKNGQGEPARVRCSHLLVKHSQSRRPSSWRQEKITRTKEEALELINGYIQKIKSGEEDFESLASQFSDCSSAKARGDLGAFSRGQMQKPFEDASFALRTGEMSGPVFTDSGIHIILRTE
Hits are given with their value; – = inactive; ? = inconclusive; · = no result shown; [ ] = remark or other dose. Sampled rows, rich in hits. Any-hit rate of the full collection: about 1.3%. Unless noted, calls follow the shape of the dose curve; as a rule, active = well fitted curve in the direction sought with a large enough effect; inconclusive = small, poorly fitted or top-dose-only effect, or another doubt; inactive = no such curve, though single readings can be large; an effect the other way counts as inactive or inconclusive.

SMILES	TrxR1 inh	KAT2A inh	Giardia killer	TrxR1 substrate	GALK inhibitor	Pin1 inhibitor
COc1cc(N2C(=O)C=CC2=O)ccc1N1C(=O)C=CC1=O	0.501µM	·	–	–[11.4 µM]	·	?
Cc1ccc([C@@H]2C3COCC=C3C(C#N)=C(N)C2(C#N)C#N)o1 (stereo not given in full)	7.9µM	–	–	–	–	?
CCCCNC(=O)COC(=O)c1c2c(nc3ccccc13)/C(=C/c1cccs1)CC2	–	–	–	–	–	?
CCN1C(=O)[C@H]2[C@@H](c3ccc(-c4ccc(OC)cc4)c(OC)c3)N[C@@](Cc3ccccc3)(C(=O)OC)[C@H]2C1=O	–	–	–	–	·	–
COc1ccc(C[C@@H]2OC3(C=CC(=O)C=C3)O[C@H]2Cc2ccc(OC)cc2)cc1	0.56µM	·	–	–	·	–
CC1CC(C)CN(C(=O)c2ccc(-c3ccc([N+](=O)[O-])cc3)o2)C1 (stereo not given)	18µM	–	–	–	·	–
CN(C(=O)c1cccc(NC(=O)Cc2ccc(NC(=O)C3CCCN(S(=O)(=O)c4cccc([N+](=O)[O-])c4)C3)cc2)c1)C1CCC1 (stereo not given)	–	·	–	–	·	–
Cc1ccc(C(=O)N/C(=C\c2ccc(-c3ccccc3[N+](=O)[O-])o2)C(=O)NCCN(C)C)cc1	14µM	–	–	–	–	?
CCN(CC)Cc1cc(C(C)=O)ccc1OCC(C)C	35µM	–	–	–	–	–
CS(=O)(=O)c1nc(-c2ccccc2)cc(C(F)(F)F)n1	18µM	–	–	–	–	–
O=C(c1cccs1)c1no[n+]([O-])c1C(=O)c1cccs1	0.71µM	–	–	–	–	·
O=C1CN(CC(=O)N2CCOCC2)c2ccccc2O1	·	–	·	·	–	·
Cc1ccc(O)c(NC(=O)CCS(=O)(=O)c2nc(-c3cccs3)cc(C(F)(F)F)n2)c1	20µM	–	·	–	·	–
COc1cccc(-c2ccc3c(N)c(C(=O)Nc4ccc(C)c(F)c4)sc3n2)c1	?	25µM	·	–	·	?
CC(C)CN(Cc1c(O)ccc2ccccc12)CC(C)C	–	–	–	–	–	–
O=C1CCc2cc(S(=O)(=O)Nc3ccc4ncccc4c3)ccc2N1	·	·	·	·	·	–
O=C1OC(c2cccs2)=N/C1=C/c1ccc(-c2cccc(C(=O)O)c2)o1	35µM	–	–	–	–	·
CC1(C)CC(=O)C=C(OC(=O)c2ccc(Cl)cc2)C1	4.47µM	–	–	–	–	–
COc1ccc(/C=N/Nc2cc(C)nc3ccccc23)cc1	–	–	–	–	–	–
Cc1ccc(CNC(=O)CCS(=O)(=O)c2cccc3nonc23)cc1	56µM	–	–	–	–	–
Cc1ccc(Cl)cc1NS(=O)(=O)c1cc2c(cc1F)NC(=O)CC2	·	·	·	·	·	–
CCc1ccc(NC(=O)C(=O)NCCc2csc(-c3cccc(F)c3)n2)cc1	–	–	·	–	·	–
O=C(O)C1Nc2ccccc2C2C=CCC12 (stereo not given)	3.55µM	·	–	–	·	?
O=C(C=Cc1cccc(Cl)c1)c1ccccc1	40µM	·	–	–	·	–
COc1cc2c3cc1Oc1c(OC)c(OC)cc4c1[C@@H](Cc1ccc(OC(=O)c5ccc([N+](=O)[O-])cc5)c(c1)Oc1ccc(cc1)C[C@@H]3N(C)CC2)N(C)CC4	·	–	·	·	·	·
SMILES	TrxR1 inh	KAT2A inh	Giardia killer	TrxR1 substrate	GALK inhibitor	Pin1 inhibitor
O=c1oc2c(CN3CCN(CCO)CC3)c(O)ccc2cc1-c1ccccn1	45µM	?	–	–	–	?
Cc1ccc(CNC(=O)c2cn(C3CCCCC3)c(=O)c3c2c2ccccc2n3C)o1	4µM	–	–	–	–	–
O=C1C=CC2(C=C1)O[C@H](Cc1ccccc1)[C@@H](Cc1ccccc1)O2	0.89µM	·	–	–[11.4 µM]	·	–
O=c1cc(CO)oc(C(Nc2ccccn2)c2ccc(F)cc2)c1O (stereo not given)	8.9µM	–	–	–	–	–
COc1ccccc1N1CCN(Cc2ccc(O)c3ncccc23)CC1	–	–	–	–	–	–
Fc1ccc(C2Nc3cccc4cccc(c34)N2)cc1	25µM	–	–	–	–	?
CCOC(=O)CCC(NC(=O)CCC(=O)NC(CCC(=O)OCC)C(=O)OCC)C(=O)OCC (stereo not given)	–	–	–	–	–	–
CCCc1cc(=O)oc2cc(C)cc(OCC(=O)Nc3ccccn3)c12	–	–	–	–	–	–
COc1ccc(C2Nc3ccccc3C(=O)N2Cc2ccco2)cc1COc1c(C)cccc1C (stereo not given)	20µM	·	–	–	·	–
Cc1ccccc1NC(=O)CSc1ccc(-c2ccco2)nn1	?	–	–	–	–	–
COc1cc(Cl)c(C)cc1NS(=O)(=O)c1c(C)nc2sccn2c1=O	–	–	·	–	·	–
CCCCNC(=O)/C(=C\c1ccc([N+](=O)[O-])o1)NC(=O)c1ccccc1	?	–	-101	–	–	–
Nc1ncnc2oc(-c3ccoc3)c(-c3ccco3)c12	50µM	·	–	–	·	·
Cc1oc(-c2ccc(Cl)cc2)nc1CS(=O)CC(=O)NCCCN1CCN(Cc2ccccc2)CC1 (stereo not given)	–	–	–	–	–	–
CCc1ccc(N2CC(C(=O)Nc3ccc4c(c3)OCO4)CC2=O)cc1 (stereo not given)	–	–	–	–	·	–
COC(=O)CCC/C=C1/SCC(NC(=O)c2ccccc2)C1O (stereo not given)	50.1µM	·	–	–	–	–
COC(=O)CCC/C=C1/SCC(NC(=O)c2ccccc2)C1=O (stereo not given)	25.1µM	?	–	–	–	–
COC(=O)[C@@]1(Cc2ccc(OC)cc2)[C@H]2c3cc(C(=O)N4CCCC4)n(Cc4ccc(OC)c(OC)c4)c3C[C@H]2CN1C(=O)c1ccccc1	·	–	·	·	·	·
O=C(NCCNC(=O)c1ccccc1)c1ccccc1	–	–	–	–	–	–
Cc1cc(S(=O)(=O)N2CCCC2)ccc1OCC(=O)NCc1ccco1	10µM	–	–	–	–	–
Cc1ccc(N=Cc2nc(-c3ccco3)oc2O)cc1	–	–	–	–	–	?
COc1cccc(C(=O)NC2=NC(c3ccccc3F)CC(=O)N2)c1 (stereo not given)	–	–	·	–	·	–
CCc1nnc(NC(=O)c2nc(S(=O)(=O)Cc3cccc(C)c3)ncc2Cl)s1	39.8µM	–	–	–	–	–
CC(=O)CCc1oc2ccc(NC(C)=O)cc2c1-c1ccc(C)o1	20µM	–	–	–	–	–
O=C1C2C3C=CC(CNS(=O)(=O)c4ccccc4)(O3)C2C(=O)N1c1ccc(Cl)cc1 (stereo not given)	10µM	–	–	–	·	–
CC(C)(C)c1ccc(OCC(=O)NCc2ccco2)c(Br)c1	11.2µM	–	–	–	–	–
CCOC(=O)c1ccc2c(c1)C1C=CCC1C(C(=O)O)N2 (stereo not given)	·	20µM	·	·	–	·
Cc1noc(/C=C/c2ccco2)c1S(=O)(=O)N1CCC(C(=O)N(C)Cc2ccccc2)CC1	71µM	–	–	–	–	–
